# The entries come from a sample that favours the strongest signals as a whole.
# B1: P-Selectin (Homo sapiens), P16109 (protein)
# chain: MANCQIAILYQRFQRVVFGISQLLCFSALISELTNQKEVAAWTYHYSTKAYSWNISRKYCQNRYTDLVAIQNKNEIDYLNKVLPYYSSYYWIGIRKNNKTWTWVGTKKALTNEAENWADNEPNNKRNNEDCVEIYIKSPSAPGKWNDEHCLKKKHALCYTASCQDMSCSKQGECLETIGNYTCSCYPGFYGPECEYVRECGELELPQHVLMNCSHPLGNFSFNSQCSFHCTDGYQVNGPSKLECLASGIWTNKPPQCLAAQCPPLKIPERGNMTCLHSAKAFQHQSSCSFSCEEGFALVGPEVVQCTASGVWTAPAPVCKAVQCQHLEAPSEGTMDCVHPLTAFAYGSSCKFECQPGYRVRGLDMLRCIDSGHWSAPLPTCEAISCEPLESPVHGSMDCSPSLRAFQYDTNCSFRCAEGFMLRGADIVRCDNLGQWTAPAPVCQALQCQDLPVPNEARVNCSHPFGAFRYQSVCSFTCNEGLLLVGASVLQCLATGNWNSVPPECQAIPCTPLLSPQNGTMTCVQPLGSSSYKSTCQFICDEGYSLSGPERLDCTRSGRWTDSPPMCEAIKCPELFAPEQGSLDCSDTRGEFNVGSTCHFSCDNGFKLEGPNNVECTTSGRWSATPPTCKGIASLPTPGLQCPALTTPGQGTMYCRHHPGTFGFNTTCYFGCNAGFTLIGDSTLSCRPSGQWTAVTPACRAVKCSELHVNKPIAMNCSNLWGNFSYGSICSFHCLEGQLLNGSAQTACQENGHWSTTVPTCQAGPLTIQEASTSITAYKSEGESAEFSFPLNLGEESLQGELRWKAEKAPSSQSWITFSLKNQKVSVQKSTSNPKFQLSETLPLTLQIPQVSLQFAGSGNLTLTLDRGILYQEVNLVVMKVTQPDSNTLTCEVMGPTSPKMRLILKQENQEARVSRQEKVIQVQAPEAGVWQCLLSEGEEVKMDSKIQVLSKGLNSGGGSGGGTGGGDLAPQMLRELQETNAALQDVRELLRQQVKEITFLKNTVMECDACGLDRNLPPLAPLGPHPETLVKVKDAEDQLGARVGYIELDLNSGKILESFRPEERFPMMSTFKVLLCGAVLSRIDAGQEQLGRRIHYSQNDLVEYSPVTEKHLTDGMTVRELCSAAITMSDNTAANLLLTTIGGPKELTAFLHNMGDHVTRLDRWEPELNEAIPNDERDTTMPVAMATTLRKLLTGELLTLASRQQLIDWMEADKVAGPLLRSALPAGWFIADKSGAGERGSRGIIAALGPDGKPSRIVVIYTTGSQATMDERNRQIAEIGASLIKHWGPDYKDHDGDYKDHDIDYKDDDDKGPHHHHHH
# What was measured:
# Assay in all cases: glycan array binding signal (z-score within array); higher = stronger binding
# Conditions in all cases: glycan notation: IUPAC condensed, linker removed
# Fuc(a1-2)Gal = biological target: Fuc(a1-2)Gal
# Procedure, shortened: (§1)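 The binding signal is a Z-score computed within each array. Data were drawn from 3228 arrays in the Consortium for Functional Glycomics database, restricted to those with a known protein sequence. Scores were averaged over arrays of the same protein sequence at different concentrations or buffers, and over linkers, and negative values can be taken as non-binding.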
# Fuc(a1-2)Gal(b1-4)Glc6S = biological target: Fuc(a1-2)Gal(b1-4)Glc6S
# Procedure, shortened: as §1
# [1] = biological target: Fuc(a1-2)[Gal(a1-4)]Gal(b1-4)GlcNAc
# Procedure, shortened: as §1
# Gal(a1-3)GalNAc = biological target: Gal(a1-3)GalNAc
# Procedure, shortened: as §1
# Gal(b1-3)GalNAc = biological target: Gal(b1-3)GalNAc
# Procedure, shortened: as §1
# Gal(b1-4)Glc = biological target: Gal(b1-4)Glc
# Procedure, shortened: as §1
# [2] = biological target: Gal(b1-4)GlcNAc(a1-6)Gal(b1-4)GlcNAc
# Procedure, shortened: as §1
# [3] = biological target: Gal(b1-4)GlcNAc(b1-3)Gal(b1-4)Glc
# Procedure, shortened: as §1
# Gal3S(b1-3)GalNAc = biological target: Gal3S(b1-3)GalNAc
# Procedure, shortened: as §1
# Gal3S6S(b1-4)GlcNAc6S = biological target: Gal3S6S(b1-4)GlcNAc6S
# Procedure, shortened: as §1
# [4] = biological target: GlcNAc(b1-2)Man(a1-3)[GlcNAc(b1-2)Man(a1-6)]Man(b1-4)GlcNAc(b1-4)GlcNAc
# Procedure, shortened: as §1
# [5] = biological target: GlcNAc(b1-3)[GlcNAc(b1-6)]GalNAc
# Procedure, shortened: as §1
# [6] = biological target: GlcNAc(b1-4)GlcNAc(b1-4)GlcNAc(b1-4)GlcNAc(b1-4)GlcNAc(b1-4)GlcNAc
# Procedure, shortened: as §1
# Kdn(a2-3)Gal(b1-4)GlcNAc = biological target: Kdn(a2-3)Gal(b1-4)GlcNAc
# Procedure, shortened: as §1
# [7] = biological target: Man(a1-3)[Man(a1-6)]Man(a1-6)[Man(a1-3)]Man(b1-4)GlcNAc(b1-4)GlcNAc
# Procedure, shortened: as §1
# [8] = biological target: Man(a1-3)[Man(a1-6)]Man(b1-4)GlcNAc(b1-4)GlcNAc
# Procedure, shortened: as §1
# [9] = biological target: Neu5Ac(a2-3)Gal(b1-3)GalNAc6S
# Procedure, shortened: as §1
# [10] = biological target: Neu5Ac(a2-3)Gal(b1-3)[Fuc(a1-4)]GlcNAc
# Procedure, shortened: as §1
# [11] = biological target: Neu5Ac(a2-3)Gal(b1-3)[Fuc(a1-4)]GlcNAc(b1-3)Gal(b1-4)[Fuc(a1-3)]GlcNAc
# Procedure, shortened: as §1
# [12] = biological target: Neu5Ac(a2-3)Gal(b1-3)[Neu5Ac(a2-6)]GalNAc
# Procedure, shortened: as §1
# [13] = biological target: Neu5Ac(a2-3)Gal(b1-4)GlcNAc(b1-3)Gal(b1-3)GlcNAc
# Procedure, shortened: as §1
# [14] = biological target: Neu5Ac(a2-3)Gal(b1-4)[Fuc(a1-3)]GlcNAc(b1-6)[Gal(b1-3)]GalNAc
# Procedure, shortened: as §1
# [15] = biological target: Neu5Ac(a2-3)Gal(b1-4)[Fuc(a1-3)]GlcNAc6S
# Procedure, shortened: as §1
# [16] = biological target: Neu5Ac(a2-3)[Neu5Ac(a2-6)]GalNAc
# Procedure, shortened: as §1
# [17] = biological target: Neu5Ac(a2-6)GalNAc(b1-4)GlcNAc
# Procedure, shortened: as §1
# [18] = biological target: Neu5Gc(a2-3)Gal(b1-3)[Fuc(a1-4)]GlcNAc
# Procedure, shortened: as §1
binder,measurement,setting,value
B1,glycan array binding signal (z-score),Fuc(a1-2)Gal,-0.092
same,glycan array binding signal (z-score),Fuc(a1-2)Gal(b1-4)Glc6S,-0.268
same,glycan array binding signal (z-score),[1],-0.151
same,glycan array binding signal (z-score),Gal(a1-3)GalNAc,-0.071
same,glycan array binding signal (z-score),Gal(b1-3)GalNAc,-0.218
same,glycan array binding signal (z-score),Gal(b1-4)Glc,-0.174
same,glycan array binding signal (z-score),[2],-0.301
same,glycan array binding signal (z-score),[3],-0.219
same,glycan array binding signal (z-score),Gal3S(b1-3)GalNAc,-0.113
same,glycan array binding signal (z-score),Gal3S6S(b1-4)GlcNAc6S,4.08
same,glycan array binding signal (z-score),[4],-0.237
same,glycan array binding signal (z-score),[5],-0.329
same,glycan array binding signal (z-score),[6],-0.163
same,glycan array binding signal (z-score),Kdn(a2-3)Gal(b1-4)GlcNAc,-0.191
same,glycan array binding signal (z-score),[7],-0.052
same,glycan array binding signal (z-score),[8],0.332
same,glycan array binding signal (z-score),[9],0.282
same,glycan array binding signal (z-score),[10],6.36
same,glycan array binding signal (z-score),[11],3.52
same,glycan array binding signal (z-score),[12],0.025
same,glycan array binding signal (z-score),[13],-0.141
same,glycan array binding signal (z-score),[14],0.071
same,glycan array binding signal (z-score),[15],9.93
same,glycan array binding signal (z-score),[16],-0.109
same,glycan array binding signal (z-score),[17],-0.322
same,glycan array binding signal (z-score),[18],4.38

# Reference: the supplement of paper PMC8728848
